Assay results reported in the supplement of paper PMC12045047.
Counter-ions that a name gives are not always drawn. A number with no mark means an inactive call.

System: primary human airway basal cells (HBEC, luciferase-transduced)
Experiment: proliferation (luciferase bioluminescence) Z score relative to plate mean; higher = more proliferation / more cells, active = 1.96 or more
Conditions: donor: 1; 0.5 µM; library: ENZO Libraries; 4 days
Description: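 Primary human bronchial epithelial (airway basal) cells from two donors, lentivirally transduced with pHIV-Luc-ZsGreen, were seeded at 2000 cells/well in 384-well plates in FAD medium with ENZO or Prestwick library compounds and cultured for 4 days. Luciferin was then added and bioluminescence was read as a measure of cell number. Relative light units were converted to Z scores against the plate, and the mean of triplicate wells is reported.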

Row | Compound | proliferation
1 | CC(C)CCNC(=O)[C@H](CC(C)C)NC(=O)[C@H]1O[C@@H]1C(=O)O | -0.298
2 | O=c1cc(N2CCOCC2)oc2c(-c3ccccc3)cccc12 | -0.437
3 | COc1cc(/C=C(\C#N)C(N)=O)cc(CSc2nc3ccccc3s2)c1O | -0.428
4 | NCC1CCC(C(=O)N[C@@H](Cc2ccccc2)C(=O)Nc2ccc(CC(=O)O)cc2)CC1 (stereo not given in full) | 0.228
5 | O=c1cc(-c2ccc(O)cc2)oc2cc(O)cc(O)c12 [Apigenin] | 0.308
6 | Nc1ccccc1NC(=O)CCCCCCC(=O)Nc1ccccc1 | 0.133
7 | Nc1ccc(CC(CC(=O)O)C(=O)O)cc1 [4-Amino-D L-benzylsuccinic acid] | 0.379
8 | CCCC[C@@H](C=O)NC(=O)[C@H](CC(C)C)NC(=O)OCc1ccccc1 [Calpeptin] | -0.319
9 | CCOC(=O)[C@H](CCc1ccccc1)N[C@@H](C)C(=O)N1CCC[C@H]1C(=O)O [Enalapril] | -0.154
10 | O=c1ncccn1[C@@H]1O[C@H](CO)[C@@H](O)[C@H]1O [Zebularine] | -0.238
11 | Oc1ccc(-c2nc(-c3ccc(F)cc3)c(-c3ccncc3)[nH]2)cc1 | 0.995
12 | CC(C)C[C@H](NP(=O)(O)O[C@@H]1O[C@@H](C)[C@H](O)[C@@H](O)[C@H]1O)C(=O)N[C@@H](Cc1c[nH]c2ccccc12)C(=O)O [Phosphoramidon] | -0.109
13 | N#CC(C#N)=C(N)/C(C#N)=C/c1cc(O)c(O)c(O)c1 | -0.239
14 | CC[C@H](CO)Nc1nc(NCc2ccccc2)c2ncn(C(C)C)c2n1 [Roscovitine] | -0.00187
15 | O=C(O)c1cc(NCc2cc(O)ccc2O)ccc1O [2-Hydroxy-5-(25-dihydroxybenzylamino)benzoic acid] | -0.149
16 | O=C(O)CNC(=O)C(CS)Cc1ccccc1 (racemic) [DL-Thiorphan] | 0.124
17 | CN(C)c1ccc(/C=C2/C(=O)Nc3ccccc32)cc1 | -0.0148
18 | CCOC(=O)c1ccc(OC(=O)CCCCCNC(=N)N)cc1 [Gabexate mesylate] | -0.301
19 | O=C1CCc2c(ccc3ccccc23)O1 [Splitomicin] | -0.477
20 | CC(C)n1cnc2c(NCc3ccccc3)nc(NCCO)nc21 [N9-isopropyl-olomoucine] | -0.31

Same assay, conditions: donor: 1; 5 µM; library: ENZO Libraries; 4 days

Row | Compound | proliferation
21 | CC(C)CCNC(=O)[C@H](CC(C)C)NC(=O)[C@H]1O[C@@H]1C(=O)O | -0.117
22 | O=c1cc(N2CCOCC2)oc2c(-c3ccccc3)cccc12 | -0.857
23 | COc1cc(/C=C(\C#N)C(N)=O)cc(CSc2nc3ccccc3s2)c1O | -0.258
24 | NCC1CCC(C(=O)N[C@@H](Cc2ccccc2)C(=O)Nc2ccc(CC(=O)O)cc2)CC1 (stereo not given in full) | 0.079
25 | O=c1cc(-c2ccc(O)cc2)oc2cc(O)cc(O)c12 [Apigenin] | 3.23 (active)
26 | Nc1ccccc1NC(=O)CCCCCCC(=O)Nc1ccccc1 | 0.0632
27 | Nc1ccc(CC(CC(=O)O)C(=O)O)cc1 [4-Amino-D L-benzylsuccinic acid] | -0.241
28 | CCCC[C@@H](C=O)NC(=O)[C@H](CC(C)C)NC(=O)OCc1ccccc1 [Calpeptin] | 0.152
29 | CCOC(=O)[C@H](CCc1ccccc1)N[C@@H](C)C(=O)N1CCC[C@H]1C(=O)O [Enalapril] | -0.126
30 | O=c1ncccn1[C@@H]1O[C@H](CO)[C@@H](O)[C@H]1O [Zebularine] | 0.0287
31 | Oc1ccc(-c2nc(-c3ccc(F)cc3)c(-c3ccncc3)[nH]2)cc1 | 0.0853
32 | CC(C)C[C@H](NP(=O)(O)O[C@@H]1O[C@@H](C)[C@H](O)[C@@H](O)[C@H]1O)C(=O)N[C@@H](Cc1c[nH]c2ccccc12)C(=O)O [Phosphoramidon] | 0.079
33 | N#CC(C#N)=C(N)/C(C#N)=C/c1cc(O)c(O)c(O)c1 | -0.228
34 | CC[C@H](CO)Nc1nc(NCc2ccccc2)c2ncn(C(C)C)c2n1 [Roscovitine] | -0.592
35 | O=C(O)c1cc(NCc2cc(O)ccc2O)ccc1O [2-Hydroxy-5-(25-dihydroxybenzylamino)benzoic acid] | -0.503
36 | O=C(O)CNC(=O)C(CS)Cc1ccccc1 (racemic) [DL-Thiorphan] | -0.0316
37 | CN(C)c1ccc(/C=C2/C(=O)Nc3ccccc32)cc1 | 1.43
38 | CCOC(=O)c1ccc(OC(=O)CCCCCNC(=N)N)cc1 [Gabexate mesylate] | 0.0316
39 | O=C1CCc2c(ccc3ccccc23)O1 [Splitomicin] | -0.269
40 | CC(C)n1cnc2c(NCc3ccccc3)nc(NCCO)nc21 [N9-isopropyl-olomoucine] | -0.285
